# Where “and” joins values, the source holds several entries; their conditions need not be identical. Identical values can stand only once. Inconclusive results are not listed. Where a call stands in place of a potency, no number is given. Calls of active or inactive are those of the source. Unless noted, calls come from the whole dose curve; as a rule, active = well fitted curve in the direction sought with a large enough effect; inconclusive = small, poorly fitted or top-dose-only effect, or another doubt; inactive = no such curve, though single readings can be large; an effect the other way counts as inactive or inconclusive.
# Experiments:
# [1] = molecular target: Peroxisome proliferator-activated receptor gamma (Homo sapiens) (UniProt P37231); assay: qHTS assay for small molecule antagonists of peroxisome proliferator-activated receptor gamma signaling (AID 588537; active = well fitted inhibition curve with a large enough effect in the signal ratio, with a control signal flat, not every such curve was filed as active; the % refers to the signal ratio;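 note: reporter cells co-stimulated with 50 nM rosiglitazone agonist during compound treatment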)
# Method in brief: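 HEK293 cells, PPAR-gamma-UAS-bla, 3000/well. Pre-incubation 6-6.5 h, 37 C. Compound titration with rosiglitazone 50 nM final, 16 h. CCF4 dye, 2 h RT, dual-emission fluorescence.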
# [2] = molecular target: Vitamin D3 receptor (Homo sapiens) (UniProt P11473); assay: qHTS assay for small molecule agonists of vitamin D receptor signaling (AID 588543; calls by dose curve)
# Method in brief: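 Reporter cells (HEK293T, VDR-UAS-bla) were seeded in medium with 2% charcoal-stripped serum and incubated 5 h, then compounds in concentration series were added for 16 h at 37 °C. Stimulation was scaled between DMSO basal and 50 nM 1α,25-dihydroxyvitamin D3.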
# [3] = qHTS assay for small molecule agonists of retinoid X receptor alpha signaling (AID 588544; calls by dose curve; note: potency is the fitted concentration of half-maximal effect); conditions: HEK293T RXRa-UAS-bla, beta-lactamase reporter, 18 h; 530 nm emission
# [4] = molecular target: Retinoic acid receptor RXR-alpha (Homo sapiens) (UniProt P19793); assay: as above
# [5] = molecular target: Thyroid hormone receptor beta (Homo sapiens) (UniProt P10828); assay: qHTS assay for small molecule agonists of thyroid hormone receptor beta signaling (AID 588545; calls by dose curve)
# Method in brief: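 Beta-lactamase reporter activity under TR response element control is measured in HEK 293 cells after 18 hrs compound exposure. Signal is ratiometric CCF4 fluorescence, 460/530 nm.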
# [6] = qHTS assay for small molecule antagonists of retinoid X receptor alpha signaling (AID 588546; active = well fitted inhibition curve with a large enough effect in the signal ratio, with a control signal flat, not every such curve was filed as active; the % refers to the signal ratio;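 note: cells stimulated with 9-cis-retinoic acid as agonist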); conditions: HEK293T RXRa-UAS-bla, beta-lactamase ratio, antagonist mode; measured here: W530 green channel, cytotoxicity proxy
# Method in brief: (§1)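 Beta-lactamase reporter inhibition, read as CCF4 fluorescence ratio (ex 405, em 460/530 nm) after 2 h at RT. HEK293T UAS-bla cells, 2500/well, were stimulated with 9-cis-RA at 500 or 100 nM final alongside test compound for 18 h at 37 C.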
# [7] = molecular target: Retinoic acid receptor RXR-alpha (Homo sapiens) (UniProt P19793); assay: as above; conditions: HEK293T RXRa-UAS-bla, beta-lactamase ratio, antagonist mode
# Method in brief: as §1
# [8] = molecular target: Luciferin 4-monooxygenase (Photinus pyralis) (UniProt P08659); assay: Biochemical firefly luciferase enzyme assay for NPC (AID 624030);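 note: purified P. pyralis luciferase at 10 nM with luciferin and ATP substrate; series mostly up to about 59 µM; nearly all actives have a fitted effect of over 70% in size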
# Method in brief: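 Counter-screen for direct inhibition of the luciferase enzyme by approved-drug library compounds, run at 10 nM enzyme in 50 mM Tris acetate (final). Luminescence was read within 5 min of enzyme-buffer addition and normalized to PTC124 versus DMSO (0%).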
# [9] = molecular target: Peroxisome proliferator-activated receptor delta (Homo sapiens) (UniProt Q03181); assay: qHTS assay for small molecule antagonists of peroxisome proliferator-activated receptor delta signaling (AID 588535; active = well fitted inhibition curve with a large enough effect in the signal ratio, with a control signal flat, not every such curve was filed as active; the % refers to the signal ratio)
# Method in brief: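 Compounds tested in titration on PPAR-delta-UAS-bla HEK293T cells grown in charcoal/dextran-stripped serum (2%); beta-lactamase activity read via CCF4 emission at 460 and 530 nm.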
# [10] = molecular target: Thyroid hormone receptor beta (Homo sapiens) (UniProt P10828); assay: qHTS assay for small molecule antagonists of thyroid hormone receptor beta signaling (AID 588547; active = well fitted inhibition curve with a large enough effect in the signal ratio, with a control signal flat, not every such curve was filed as active; the % refers to the signal ratio;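 note: cells stimulated with 0.4 nM T3 agonist during compound exposure; series mostly up to about 77 µM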); conditions: TR-UAS-bla HEK293, beta-lactamase ratio, antagonist mode, 18 h
# Method in brief: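 TR-UAS-bla GripTite HEK293 cells in 2% charcoal/dextran FBS medium were preincubated 4 h at 37 C, given compound (0.59 nM to 92 uM) plus 0.4 nM T3 (final) for 18 h, then CCF4 for 2 h at RT; Hill fit gave IC50.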
# [11] = molecular target: Vitamin D3 receptor (Homo sapiens) (UniProt P11473); assay: qHTS assay for small molecule antagonists of vitamin D receptor signaling (AID 588541; calls by dose curve;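 note: receptor activated by calcitriol during compound treatment; series mostly up to about 77 µM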)
# Method in brief: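 VDR-UAS-bla HEK293T cells (2000/well, 2% charcoal-stripped FBS) were treated with titrated compounds plus 1-alpha,25-dihydroxyvitamin D3 (50 nM or 3 nM final) for 16 h at 37 C. CCF4 beta-lactamase fluorescence was read; Hill fits gave IC50.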
# [12] = molecular target: Voltage-gated inwardly rectifying potassium channel KCNH2 (Homo sapiens) (UniProt Q12809); assay: qHTS Assay for Small Molecule Inhibitors of the Human hERG Channel Activity (AID 588834);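 note: top concentration of the series differs between compounds; lower thallium flux fluorescence means stronger hERG block; nearly all actives have a fitted effect of over 50% in size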
# Method in brief: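 Step 1: BacMam hERG transduction of U2OS, 4 hrs RT. Step 2: overnight 37 °C, plate 2000 cells/well, 4 hr. Step 3: FluxOR load, compound 10 min, stimulate, read fluorescence.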
# [13] = molecular target: Glutaminase kidney isoform, mitochondrial (Homo sapiens) (UniProt O94925); assay: qHTS for Inhibitors of Glutaminase (GLS): LOPAC Validation (AID 624146); note: nearly all actives have a fitted effect of over 60% in size; note: potency is the fitted concentration of half-maximal effect
# Method in brief: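 Glutamate formation by hKGA was monitored fluorometrically using coupled glutamate oxidase, HRP and Amplex Red. Substrate was added as 1 mM L-glutamine solution; incubation was 30 min at RT after an initial read.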
# [14] = qHTS of Trypanosoma Brucei Inhibitors: LOPAC Validation (AID 624147)
# Method in brief: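 Glycolytic pyruvate kinase of T. brucei was incubated with substrate, test compound and 130 uM ADP for 45 minutes at room temperature. Luminescent Kinase-Glo Plus signal was measured after 10 minutes.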
# [15] = molecular target: Glucagon-like peptide 1 receptor (Homo sapiens) (UniProt P43220); assay: qHTS of GLP-1 Receptor Agonists: LOPAC Validation (AID 624148);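 note: higher luminescence signal means agonism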
# Method in brief: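 HEK293 cells stably co-expressing a cAMP-responsive luciferase reporter and a hypersensitive GLP-1R were plated 12 h at 37 °C and exposed to compounds for 4-6 hr at 37 °C, 5% CO2. Luminescence was read 12 min after adding detection reagent.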
# [16] = qHTS of Nrf2 Activators: LOPAC Validation (AID 624149)
# Method in brief: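 Following overnight seeding in 5% FBS OPTI-MEM, AREc32_Fluc cells receive compounds for a 24 hr incubation at 37 deg C with 5% CO2. Steady-Glo is added, and after 30 min at RT luminescence is recorded.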
# [17] = HTS Assay for Allosteric Antagonists of the Human D2 Dopamine Receptor: Hit Validation in HTRF (AID 624455);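 note: stable D1 dopamine receptor cell line scored for blocking the D1 response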
# Method in brief: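 Validation of hits used D1 receptor stably expressed in cells with HTRF detection of response inhibition; origin screen measured calcium flux following EC80 dopamine in a force-coupled, inducible Hek293 Trex D2 cell line.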
# [18] = S16 Schwann cell PMP22 intronic element firefly luciferase assay (AID 624032); note: series mostly up to about 58 µM; nearly all actives have a fitted effect of over 30% in size
# Method in brief: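 Rat S16 Schwann cells stably carrying a PMP22 intronic element-driven Fluc reporter were seeded overnight, then exposed to compounds for 24 h at 37 °C. Luminescence was normalized to PTC124 (positive control) and DMSO (0% activity).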
# [19] = S16 Schwann cell viability assay (CellTiter-Glo assay) (AID 624031);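 note: native untransfected S16 rat Schwann cells; cellular ATP luminescence as a viability measure; series mostly up to about 58 µM; nearly all actives have a fitted effect of over 70% in size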
# Method in brief: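 Following overnight culture in 10% FBS DMEM, parental S16 rat Schwann cells are dosed for 24 h at 37 °C. Viability is read as CellTiter-Glo luminescence and expressed as % activity relative to DMSO (0%) and no-cell wells.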
# [20] = S16 Schwann cell PMP22 intronic element beta-lactamase assay (AID 624044; calls by dose curve; note: nearly all actives have a fitted effect of over 15% in size)
# Method in brief: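 Beta-lactamase reporter under a PMP22 intronic regulatory element in stable S16 rat Schwann cells; 24 h compound exposure. 460 nm blue signal normalized between DMSO (0%) and potassium clavulanate, with 535 nm FRET tracking viability; curves classed by r2 and response.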
# Chain of Luciferin 4-monooxygenase (Photinus pyralis) (P08659 whole entry, looked up): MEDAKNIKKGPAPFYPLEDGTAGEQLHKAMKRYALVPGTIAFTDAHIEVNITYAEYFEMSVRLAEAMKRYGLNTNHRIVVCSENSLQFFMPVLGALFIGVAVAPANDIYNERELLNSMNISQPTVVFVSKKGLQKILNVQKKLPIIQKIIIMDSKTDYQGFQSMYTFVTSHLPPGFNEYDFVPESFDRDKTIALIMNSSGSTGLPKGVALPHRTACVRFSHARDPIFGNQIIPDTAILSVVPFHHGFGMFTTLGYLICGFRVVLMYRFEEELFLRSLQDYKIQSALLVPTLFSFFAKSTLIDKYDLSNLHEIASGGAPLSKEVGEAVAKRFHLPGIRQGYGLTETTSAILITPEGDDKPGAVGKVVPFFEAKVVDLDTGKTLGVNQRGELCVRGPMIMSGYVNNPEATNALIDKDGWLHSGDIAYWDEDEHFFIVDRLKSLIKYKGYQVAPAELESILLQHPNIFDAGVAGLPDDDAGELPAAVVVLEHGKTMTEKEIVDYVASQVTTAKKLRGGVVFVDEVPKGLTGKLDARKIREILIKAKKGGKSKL
# Chain of Peroxisome proliferator-activated receptor delta (Homo sapiens) (Q03181 whole entry, looked up): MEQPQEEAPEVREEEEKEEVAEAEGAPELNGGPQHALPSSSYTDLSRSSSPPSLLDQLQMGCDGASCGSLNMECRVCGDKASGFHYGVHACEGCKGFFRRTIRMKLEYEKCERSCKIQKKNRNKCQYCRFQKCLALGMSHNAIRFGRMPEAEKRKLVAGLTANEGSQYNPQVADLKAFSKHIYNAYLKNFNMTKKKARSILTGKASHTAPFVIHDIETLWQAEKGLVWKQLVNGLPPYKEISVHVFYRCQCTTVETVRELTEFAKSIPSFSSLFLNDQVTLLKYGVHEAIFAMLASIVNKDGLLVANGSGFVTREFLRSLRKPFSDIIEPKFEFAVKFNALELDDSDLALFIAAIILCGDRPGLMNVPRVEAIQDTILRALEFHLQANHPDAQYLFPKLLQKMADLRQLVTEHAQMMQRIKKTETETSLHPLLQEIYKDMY
# Chain of Thyroid hormone receptor beta (Homo sapiens) (P10828 whole entry, looked up): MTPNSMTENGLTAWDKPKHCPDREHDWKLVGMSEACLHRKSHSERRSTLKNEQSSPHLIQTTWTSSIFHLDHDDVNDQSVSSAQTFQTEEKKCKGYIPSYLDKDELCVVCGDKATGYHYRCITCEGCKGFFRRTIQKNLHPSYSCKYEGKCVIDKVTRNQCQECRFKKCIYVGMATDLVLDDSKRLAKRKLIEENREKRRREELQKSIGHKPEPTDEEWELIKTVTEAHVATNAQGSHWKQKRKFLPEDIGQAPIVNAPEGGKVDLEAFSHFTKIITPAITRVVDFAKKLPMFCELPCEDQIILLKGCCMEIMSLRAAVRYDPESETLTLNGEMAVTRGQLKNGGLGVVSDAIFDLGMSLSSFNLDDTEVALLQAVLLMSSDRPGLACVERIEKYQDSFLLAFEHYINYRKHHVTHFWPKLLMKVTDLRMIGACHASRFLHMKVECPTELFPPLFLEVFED
# Chain of Peroxisome proliferator-activated receptor gamma (Homo sapiens) (P37231 whole entry, looked up): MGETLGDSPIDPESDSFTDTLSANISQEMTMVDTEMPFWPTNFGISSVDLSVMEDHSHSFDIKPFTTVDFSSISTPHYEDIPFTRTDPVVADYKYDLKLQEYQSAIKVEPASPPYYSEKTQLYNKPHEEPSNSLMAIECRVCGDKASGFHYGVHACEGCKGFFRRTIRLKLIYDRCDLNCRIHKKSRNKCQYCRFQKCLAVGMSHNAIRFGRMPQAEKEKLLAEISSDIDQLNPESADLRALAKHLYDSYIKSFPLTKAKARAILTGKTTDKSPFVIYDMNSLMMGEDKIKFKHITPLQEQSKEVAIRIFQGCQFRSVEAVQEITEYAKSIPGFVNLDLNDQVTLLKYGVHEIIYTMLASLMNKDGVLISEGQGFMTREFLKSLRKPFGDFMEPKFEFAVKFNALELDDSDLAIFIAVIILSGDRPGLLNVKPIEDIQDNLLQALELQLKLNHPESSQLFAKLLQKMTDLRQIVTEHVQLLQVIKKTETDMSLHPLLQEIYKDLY
# Chain of Glutaminase kidney isoform, mitochondrial (Homo sapiens) (O94925 whole entry, looked up, canonical isoform): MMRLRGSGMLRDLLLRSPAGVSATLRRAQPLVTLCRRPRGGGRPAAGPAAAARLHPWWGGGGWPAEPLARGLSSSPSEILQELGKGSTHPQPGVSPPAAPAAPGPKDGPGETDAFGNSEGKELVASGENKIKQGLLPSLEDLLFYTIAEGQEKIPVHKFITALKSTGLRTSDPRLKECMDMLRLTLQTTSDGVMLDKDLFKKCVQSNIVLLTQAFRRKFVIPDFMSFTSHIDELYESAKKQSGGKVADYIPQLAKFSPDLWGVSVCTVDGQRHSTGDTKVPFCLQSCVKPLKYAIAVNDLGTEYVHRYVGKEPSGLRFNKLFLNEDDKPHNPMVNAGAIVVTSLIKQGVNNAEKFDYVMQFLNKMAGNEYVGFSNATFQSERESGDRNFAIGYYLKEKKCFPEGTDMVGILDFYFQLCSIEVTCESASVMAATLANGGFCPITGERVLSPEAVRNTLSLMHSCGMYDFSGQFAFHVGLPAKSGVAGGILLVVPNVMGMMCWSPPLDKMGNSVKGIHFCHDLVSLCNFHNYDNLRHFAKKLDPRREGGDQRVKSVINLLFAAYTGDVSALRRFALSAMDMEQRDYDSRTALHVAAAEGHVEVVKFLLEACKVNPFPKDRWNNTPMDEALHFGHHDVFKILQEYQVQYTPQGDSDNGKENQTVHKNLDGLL
# Chain of Vitamin D3 receptor (Homo sapiens) (P11473 whole entry, looked up): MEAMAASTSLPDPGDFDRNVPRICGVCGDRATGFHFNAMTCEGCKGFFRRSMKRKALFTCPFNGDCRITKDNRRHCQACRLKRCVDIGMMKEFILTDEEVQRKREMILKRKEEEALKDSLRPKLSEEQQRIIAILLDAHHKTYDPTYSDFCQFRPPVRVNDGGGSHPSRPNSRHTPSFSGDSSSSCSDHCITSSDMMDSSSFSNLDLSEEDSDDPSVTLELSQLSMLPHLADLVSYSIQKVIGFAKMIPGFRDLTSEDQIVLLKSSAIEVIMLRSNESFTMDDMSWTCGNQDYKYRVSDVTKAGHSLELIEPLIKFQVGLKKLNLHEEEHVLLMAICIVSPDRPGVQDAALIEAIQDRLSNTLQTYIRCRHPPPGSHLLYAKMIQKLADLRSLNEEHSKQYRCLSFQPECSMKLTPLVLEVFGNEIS
# Chain of Retinoic acid receptor RXR-alpha (Homo sapiens) (P19793 whole entry, looked up): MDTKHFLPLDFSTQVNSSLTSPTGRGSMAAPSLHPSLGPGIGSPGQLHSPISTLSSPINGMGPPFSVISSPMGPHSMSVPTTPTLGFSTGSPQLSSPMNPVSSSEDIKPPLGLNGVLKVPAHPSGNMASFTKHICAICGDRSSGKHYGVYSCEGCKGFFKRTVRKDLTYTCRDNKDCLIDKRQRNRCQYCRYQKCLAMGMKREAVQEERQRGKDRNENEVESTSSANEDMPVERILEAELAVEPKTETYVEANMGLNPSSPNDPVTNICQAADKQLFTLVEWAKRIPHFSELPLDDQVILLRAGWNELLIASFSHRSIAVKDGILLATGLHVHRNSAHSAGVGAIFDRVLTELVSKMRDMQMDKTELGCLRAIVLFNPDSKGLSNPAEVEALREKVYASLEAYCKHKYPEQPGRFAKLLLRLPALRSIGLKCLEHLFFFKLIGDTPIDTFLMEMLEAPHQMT
# Chain of Glucagon-like peptide 1 receptor (Homo sapiens) (P43220 whole entry, looked up): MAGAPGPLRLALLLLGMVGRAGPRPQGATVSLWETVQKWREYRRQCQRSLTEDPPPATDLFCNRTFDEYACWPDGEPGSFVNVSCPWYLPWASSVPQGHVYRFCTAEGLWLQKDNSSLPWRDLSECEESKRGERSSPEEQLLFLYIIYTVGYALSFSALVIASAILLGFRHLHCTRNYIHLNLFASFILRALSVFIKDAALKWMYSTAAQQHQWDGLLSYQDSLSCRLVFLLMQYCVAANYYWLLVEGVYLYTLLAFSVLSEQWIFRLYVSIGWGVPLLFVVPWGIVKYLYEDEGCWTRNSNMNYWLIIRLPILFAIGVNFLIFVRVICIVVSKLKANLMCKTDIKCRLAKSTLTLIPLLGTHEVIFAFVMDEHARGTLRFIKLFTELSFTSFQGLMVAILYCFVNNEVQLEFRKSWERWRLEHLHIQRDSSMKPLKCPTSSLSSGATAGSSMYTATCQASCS
smiles,measurement,setting,value
CC1(C)C(C=C(Cl)Cl)C1C(=O)OC(C#N)c1cccc(Oc2ccccc2)c1 (centres undefined),outcome,[1],inactive
same,outcome,[2],inactive
same,max response,[3],0.437%
same,Potency,[4],inactive
same,outcome,[5],inactive
same,max response,[6],-14.1%
same,max response,[7],-18% (inactive)
same,Potency,[8],inactive
COP(=S)(OC)Oc1cc(Cl)c(Cl)cc1Cl,outcome,[9],inactive
same,outcome,[1],inactive
same,max response,[3],-2.58%
same,Potency,[4],inactive
same,outcome,[5],inactive
same,max response,[6],1.09%
same,max response,[7],-5.5% (inactive)
same,activity change % (negative = inhibition),[10],19.2% (inactive)
same,Potency,[8],inactive
O=C(O)CCCc1ccc(N(CCCl)CCCl)cc1,outcome,[9],inactive
same,outcome,[1],inactive
same,Potency,[11],inactive
same,outcome,[2],inactive
same,max response,[3],15.5% and 20.9%
same,Potency,[4],inactive
same,outcome,[5],inactive
same,max response,[6],6.94% and -4.83%
same,max response,[7],8.7% (inactive) and 8.13% (inactive)
same,activity change % (negative = inhibition),[10],16.9% (inactive) and 14.1% (inactive)
same,Potency,[12],inactive
same,Potency,[8],inactive
same,Potency,[13],inactive
same,outcome,[14],inactive
same,outcome,[15],inactive
same,outcome,[16],inactive
same,Potency,[17],inactive
[N-]=[N+]=CC(=O)OC[C@H](N)C(=O)O,outcome,[9],inactive
same,Potency,[11],inactive
same,outcome,[2],inactive
same,max response,[3],-12%
same,Potency,[4],inactive
same,outcome,[5],inactive
same,max response,[6],-15.7%
same,max response,[7],7.74% (inactive)
same,activity change % (negative = inhibition),[10],10.8% (inactive)
CCCCCN(C)CCC(O)(P(=O)(O)O)P(=O)(O)O,Potency,[12],inactive
Oc1ccc(Cl)cc1,outcome,[9],inactive
same,outcome,[1],inactive
same,Potency,[11],inactive
same,outcome,[2],inactive
same,max response,[3],-11.6%
same,Potency,[4],inactive
same,outcome,[5],inactive
same,max response,[6],-7.58%
same,max response,[7],-3.06% (inactive)
same,activity change % (negative = inhibition),[10],-0.268% (inactive)
same,Potency,[12],inactive
same,Potency,[8],inactive
same,Potency,[18],inactive
O=C1c2ccccc2C(=O)c2ccccc21,outcome,[9],inactive
same,outcome,[1],inactive
same,Potency,[11],inactive
same,outcome,[2],inactive
same,max response,[3],-19.1%
same,Potency,[4],35.5 µM (active)
same,outcome,[5],inactive
same,max response,[6],-16.5%
same,max response,[7],-15.9% (inactive)
same,activity change % (negative = inhibition),[10],-1.19% (inactive)
same,Potency,[12],inactive
same,Potency,[8],inactive
same,outcome,[19],inactive
same,Potency,[18],inactive
C[C@]12CCC(=O)C=C1CC[C@@H]1[C@@H]2CC[C@@]2(C)[C@H]1CC[C@]2(C)O,outcome,[2],inactive
same,max response,[3],-11.4%
same,Potency,[4],inactive
same,outcome,[5],inactive
same,max response,[6],-11.8%
same,max response,[7],36.9% (inactive)
same,Potency,[12],inactive
same,Potency,[8],inactive
COc1cc(OC)c(OC)cc1C=O,Potency,[11],inactive
same,outcome,[2],inactive
same,max response,[6],-5.72%
same,max response,[7],-9.79% (inactive)
same,Potency,[12],inactive
same,Potency,[8],inactive
O=P1(N(CCCl)CCCl)NCCCO1 (centres undefined),outcome,[9],inactive
same,outcome,[1],inactive
same,Potency,[11],inactive
same,outcome,[2],inactive
same,max response,[3],8.36% and -10.5%
same,Potency,[4],inactive
same,outcome,[5],inactive
same,max response,[6],-4.41% and 6%
same,max response,[7],8.47% (inactive) and -0.0175% (inactive)
same,activity change % (negative = inhibition),[10],-0.786% (inactive)
same,Potency,[12],inactive
same,Potency,[8],inactive
same,Potency,[18],inactive
same,Potency,[13],inactive
same,outcome,[14],inactive
same,outcome,[15],inactive
same,outcome,[16],inactive
same,Potency,[17],inactive
CCC(C)(C)c1ccc(O)cc1,outcome,[1],inactive
same,Potency,[11],inactive
same,outcome,[2],inactive
same,max response,[3],-12.7% and -6.48%
same,Potency,[4],inactive
same,outcome,[5],inactive
same,max response,[6],-6.99% and -5.65%
same,max response,[7],7.35% (inactive) and 8.15% (inactive)
same,activity change % (negative = inhibition),[10],9.09% (inactive)
same,Potency,[12],inactive
same,Potency,[8],inactive
same,Potency,[18],inactive
C[C@]1(O)CC[C@H]2[C@@H]3CCC4=CC(=O)CC[C@]4(C)[C@@]3(F)[C@@H](O)C[C@@]21C,outcome,[9],inactive
same,outcome,[1],inactive
same,max response,[3],3.94%
same,Potency,[4],inactive
same,outcome,[5],inactive
same,max response,[6],17.9%
same,max response,[7],-6.75% (inactive)
same,activity change % (negative = inhibition),[10],5.6% (inactive)
same,Potency,[12],inactive
CC(C)c1cccc(C(C)C)c1O,outcome,[9],inactive
same,Potency,[11],inactive
same,outcome,[2],inactive
same,max response,[3],-14.1%
same,Potency,[4],inactive
same,outcome,[5],inactive
same,max response,[6],2.4%
same,max response,[7],16.4% (inactive)
same,activity change % (negative = inhibition),[10],-3.45% (inactive)
same,Potency,[12],inactive
same,Potency,[8],inactive
same,Potency,[18],inactive
same,outcome,[20],inactive
same,Potency,[13],4.47 µM (active)
same,outcome,[14],inactive
same,outcome,[15],inactive
same,outcome,[16],inactive
same,Potency,[17],inactive
NC(=O)CS(=O)C(c1ccccc1)c1ccccc1 (centres undefined),Potency,[12],inactive
same,Potency,[8],inactive
same,outcome,[19],inactive
same,Potency,[18],inactive
COC(=O)[C@@H](N)CCCN/C(N)=N/[N+](=O)[O-],Potency,[12],inactive
O=c1[nH]oc2c1CCNC2,Potency,[12],inactive
same,Potency,[8],inactive
same,outcome,[19],inactive
same,Potency,[18],inactive
same,Potency,[13],inactive
same,outcome,[14],inactive
same,outcome,[15],inactive
same,outcome,[16],inactive
same,Potency,[17],inactive
Cc1nnc2n1-c1ccc(Cl)cc1C(c1ccccc1Cl)=NC2,Potency,[12],inactive
same,Potency,[8],inactive
same,outcome,[19],inactive
same,Potency,[18],inactive
same,outcome,[20],inactive
CCCCCCC(=O)CCCCCC/C=C/C[C@@H](O)[C@H](O)[C@@](N)(CO)C(=O)O,Potency,[12],inactive
same,Potency,[8],inactive
same,outcome,[19],inactive

# From PubChem BioAssay (NCATS)
